# A selection: hits, their analogues and other compounds. The true share with any hit is near 3.2%.
# EphB4 ephrin blk = antagonists of human EphB4-ephrin-B2 interaction | EphB4 LBD / TNYL-RAW-Alexa532 peptide, fluorescence polarization | inhibition, % at 7 µM | P54760 | AID 720 | actives 0.15% (n = 97,000);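 active = inhibition above the screen-wide mean inhibition plus 3 SD, cut at about 15% in these data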;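 note: 0% = DMSO wells and 100% = excess unlabeled TNYL-RAW peptide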
# ERa SRC1 inh = blocks coactivator binding to human estrogen receptor alpha; actives 1.7% (n = 86,000); inhibition, % at 25.6 µM; AID 629; TR-FRET ER-alpha LBD / SRC-1 peptide, estradiol-bound; P03372; in the data active = inhibition above about 50%;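 note: 0% = receptor plus peptide control and 100% = peptide only without receptor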
# ERa SRC1 pot = ER-alpha (human) coactivator binding potentiation | TR-FRET ERalpha-LBD/SRC-Cy5 coactivator binding, 2 h; 100 = basal binding, no effect | coactivator binding (% of control), % at 25.6 µM | actives 1.3% (n = 86,000) | P03372; in the data active = activity above about 200%;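 note: binding measured in presence of low estradiol as agonist stimulus; 0% = peptide alone without receptor and 100% = receptor with peptide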
# Candida biofilm = kills Candida albicans biofilms | C. albicans biofilm + clotrimazole, Alamar Blue | inhibition, % at 6 µM | actives 0.14% (n = 85,000) | AID 834;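 active = inhibition above 20%; inactive = inhibition below 20%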;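 note: preformed 24 hr biofilms exposed to compound for 48 hr; 0% = biofilm without compound and 100% = blank killed by clotrimazole plus chlorhexidine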
# MT1-MMP txn act = MT1-MMP promoter transcription activation | activation factor at 10 µM | actives 0.16% (n = 86,000) | HT1080 MT1-MMP promoter luciferase reporter, luminescence, overnight; hits give high values;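 active = activation factor of at least 2 for MT1-MMP transcription at 10 µM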
# ERb coact inh = blocks coactivator binding to human estrogen receptor beta. TR-FRET ER-beta LBD / SRC1-Cy5 peptide binding; receptor agonist-loaded with 1 µM estradiol. actives 1.3% (n = 86,000). Q92731. inhibition, % at 25.6 µM;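 active = compounds whose percent inhibition of the receptor-coactivator binding signal exceeds about 50% in the single-dose screen, limit read from the data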;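 note: 0% = receptor plus peptide wells without compound and 100% = peptide-only wells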
# Target sequence (Q92731 whole entry, looked up, the tested form may be a part): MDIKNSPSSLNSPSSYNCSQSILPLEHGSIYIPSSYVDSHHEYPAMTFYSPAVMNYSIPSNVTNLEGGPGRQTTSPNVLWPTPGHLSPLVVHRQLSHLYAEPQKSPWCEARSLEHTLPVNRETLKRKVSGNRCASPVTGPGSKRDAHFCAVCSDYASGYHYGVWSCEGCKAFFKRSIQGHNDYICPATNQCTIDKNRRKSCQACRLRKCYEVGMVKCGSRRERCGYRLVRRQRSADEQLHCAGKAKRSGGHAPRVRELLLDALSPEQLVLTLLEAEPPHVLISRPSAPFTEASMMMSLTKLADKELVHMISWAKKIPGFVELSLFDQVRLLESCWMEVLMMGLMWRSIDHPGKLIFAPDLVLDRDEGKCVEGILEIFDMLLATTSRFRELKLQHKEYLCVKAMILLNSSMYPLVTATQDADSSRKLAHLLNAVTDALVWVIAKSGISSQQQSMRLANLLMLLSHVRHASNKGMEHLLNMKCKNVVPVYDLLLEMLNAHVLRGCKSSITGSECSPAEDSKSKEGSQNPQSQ
# * marks the source's active call; other numbers are inactive results; / = no result shown; [ ] = remark or other dose.
SMILES,EphB4 ephrin blk,ERa SRC1 inh,ERa SRC1 pot,Candida biofilm,MT1-MMP txn act,ERb coact inh
COCCSc1nc2sc3c(c2c(=O)n1-c1ccccc1)CCN(C)C3,2.6,-0.8,98.8,6.6,1.4,7.5
COc1ccc(CC(=O)Nc2ccc(-c3noc(-c4cc(OC)c(OC)c(OC)c4)n3)cc2)cc1,-5.6,34.0,120.9,4.0,1.2,33.8
Cc1cc(=O)n(CCO)c(O)c1C#N,-6.1,2.2,129.8,6.8,1.2,-0.9
CCn1nnc(NC(=O)c2cc3ccccc3o2)n1,-5.8,0.0,109.2,4.2,1,-7.7
CCOC(=O)c1c(NC(=O)CSc2nnc(-c3ccccc3)o2)sc(C(C)=O)c1C,-2.0,-6.1,318.8*,1.4,1,-6.6
Cc1ccc2c(CC(=O)NC3=NCCS3)coc2c1,-4.0,5.6,96.0,-4.7,1.1,8.2
COc1ccccc1S(=O)(=O)Cc1ccc(C(=O)N2CCCC2)o1,-1.1,6.9,208.4*,6.5,1.1,-12.5
CCC(C)c1ccc2oc(-c3ccc(NC(=O)Cn4cnc5c(=O)n(C)c(=O)n(C)c54)cc3)nc2c1 (stereo not drawn),-4.2,71.8*[fluorescence artefact?],99.2,2.4,1.4,42.7
N#Cc1c(NCCN)nc(NCc2ccccc2)c2c1CCN(Cc1ccccc1)C2,-8.2,78.5*,96.3,4.7,1.1,38.3
Cc1cc(C)c(C#N)c(SCc2ccccc2)n1,7.5,1.4,94.5,4.8,1.1,-2.7
CC(C)CNC(=O)COC(=O)c1cncc(Br)c1,3.0,-7.8,94.9,4.6,0.9,-1.4
COC(=O)[C@@]1(Cc2ccccc2)[C@H]2c3cc(C(=O)N4CCCC4)n(Cc4ccccc4)c3C[C@H]2CN1C(=O)c1ccccc1,/,/,/,/,1.2,/
c1ccc(OCc2nnc3sc(C4COc5ccccc5O4)nn23)cc1 (stereo not drawn),-5.4,57.7*,105.6,3.7,1.1,60.4*
O=C(NCCCN1CCCCCC1)C1CC(=O)N(CCc2ccccc2)C1 (stereo not drawn),-1.7,2.9,966.1*[fluorescence artefact?],4.1,1.1,22.3
CCOc1ccc2nc(Nc3nc(CSc4nnnn4-c4ccccc4)cc(=O)[nH]3)nc(C)c2c1,0.9,70.1*[fluorescence artefact?],215.6*[fluorescence artefact?],-2.7,1.1,39.4
COc1ccc(C(=O)Oc2c(CN3CCOCC3)cc(Cl)c3cccnc23)cc1,3.7,1.5,114.5,9.4,0.9,7.1
O=C(CN(C(=O)c1ccc2c(c1)OCCO2)c1ccccc1)NCC1CCCO1 (stereo not drawn),-9.1,3.1,116.2,2.2,1,-8.3
CC1CCC(NCc2ccco2)CC1 (stereo not drawn),-3.6,-5.6,92.8,7.1,/,-11.3
CSc1nsc(/C=C/Nc2ccc(C)cc2)c1C#N,-3.7,-13.0,117.8,8.7,/,3.2
Nc1cc(-c2nn[nH]n2)ccc1F,4.9,43.1,58.6,12.6,1.1,59.6*[fluorescence artefact?]
CCn1cc(S(=O)(=O)CC(=O)Nc2ccc3c(c2)OCO3)c2ccccc21,/,/,/,/,1,/
COc1ccc(N2CCn3c2nc2c3c(=O)n(CCCc3ccccc3)c(=O)n2C)c(OC)c1,4.8,5.1,84.6,0.2,1,-4.7
Cc1ccc(C(C(=O)NC(C)(C)C)N(Cc2cccs2)C(=O)c2csnn2)cc1 (stereo not drawn),-5.6,59.7*,114.5,8.7,1.3,-4.3
Cc1cc2oc(=O)cc(COC(=O)c3cccc(N(C)C)c3)c2cc1C,/,1.6,98.1,4.4,1.2,0.7
Cc1cccn2c(=O)c3cc(C(=O)NCCc4ccccc4)c(=N)n(CCCn4ccnc4)c3nc12,6.7,/,/,/,/,/
SMILES,EphB4 ephrin blk,ERa SRC1 inh,ERa SRC1 pot,Candida biofilm,MT1-MMP txn act,ERb coact inh
Cc1conc1NC(c1cccs1)c1ccc2cccnc2c1O (stereo not drawn),-8.1,56.8*[fluorescence artefact?],66.2,16.3,0.8,46.4
COc1cc(C(=O)Oc2c(CN3CCOCC3)cc(Cl)c3cccnc23)cc(OC)c1OC,1.2,-9.6,218.1*,-5.2,/,4.5
CS(=O)(=O)N(CC(=O)N1CCCCCC1)c1ccc(Br)cc1,3.7,-1.3,121.2,5.4,1,-8.1
Nc1ccc(NC(=O)c2cccs2)c(Cl)c1,-1.0,-6.0,237.5*[fluorescence artefact?],7.0,1.4,-7.8
O=C(O)CCCNS(=O)(=O)c1cccc2nsnc12,6.7,-0.2,106.7,-1.2,1,3.7
CC(=O)N1CCc2cc(C(=O)CN3CCN(C(=O)c4ccco4)CC3)ccc21,0.8,-5.6,104.6,3.6,0.9,-4.6
Cn1c(=O)c2ncn(CC(=O)Nc3ccc4oc(-c5cccc6ccccc56)nc4c3)c2n(C)c1=O,-4.7,74.9*[fluorescence artefact?],43.9,6.1,0.9,36.5
CC(=O)Nc1ccc(N2C(C(C)=O)=NN(c3ccc(Cl)cc3)C2c2sccc2C)cc1 (stereo not drawn),16.7*,-13.6,73.2,-3.5,1.3,-4.5
CCNC(=O)NC(=O)COC(=O)c1ccccc1SCC(=O)NC(=O)NCC,6.3,35.3,92.5,-1.6,0.8,36.9
Cc1cccc(C(=O)O/N=C(\N)c2cccc([N+](=O)[O-])c2)c1,10.4,/,/,/,/,/
Cn1c(=O)oc2cc(S(=O)(=O)N3CCCC(C(=O)NC4CCCc5ccccc54)C3)ccc21 (stereo not drawn),-6.1,15.8,79.9,8.8,/,51.1*[fluorescence artefact?]
COc1ccc(-c2nnc(SCC(=O)Nc3ccc4c(c3)OCCO4)n2N)cc1OC,0.0,/,/,/,/,/
Oc1ccc(CNc2ccccc2F)c2cccnc12,-4.0,20.4,91.4,-5.6,1.1,62.1*[fluorescence artefact?]
COc1cccc(-c2nnn(CC(=O)Nc3ccc(C)cc3C)n2)c1OC,/,26.9,283.0*[fluorescence artefact?],4.8,1,30.6
Cn1c(=O)c2c(nc(CN3CCN(Cc4ccccc4)CC3)n2Cc2ccccc2)n(C)c1=O,/,-3.1,97.9,20.1*,1.1,-6.7
COCCNC(=O)[C@H](C)/C=C/C(NC(=O)OCc1ccccc1)c1ccc(C(=O)OC)cc1 (stereo partly drawn),/,/,/,/,1.1,/
O=C(c1ccco1)n1c(=S)nc2ccccn21,-3.6,-9.4,113.6,7.9,1.5,-7.5
Nc1c(C(=O)NCC2CCCO2)c2nc3ccccc3nc2n1/N=C/c1ccncc1 (stereo not drawn),/,-22.2,313.7*[fluorescence artefact?],9.9,1.1,0.1
CCOc1ccc2nc(Nc3nc4c(c(=O)[nH]3)CCC4)nc(C)c2c1,/,52.3*[fluorescence artefact?],177.8,9.8,1.3,35.7
COc1cc(C2SCC(=O)N2CCCN(C)C)cc(OC)c1OC (stereo not drawn),-2.7,11.0,95.3,3.0,1.2,2.7
COc1ccc(CCNC(=O)CSc2nc(N)c(C#N)c(-c3cccs3)c2C#N)cc1OC,2.2,11.0,111.9,8.9,1.1,18.8
Cc1cccc(-n2c(SCCC(=O)O)nnc2-c2cccs2)c1C,-5.8,-0.2,93.5,8.1,1,50.2*
N#Cc1c(N)nc(SCc2ccncc2)c(C#N)c1-c1cccs1,/,-0.8,266.9*[fluorescence artefact?],5.4,1,-5.5
CCC1(C)CC(C(CC(=O)O)c2ccc(C)cc2)CCO1 (stereo not drawn),-6.9,8.8,106.3,4.3,1,0.4
O=C(O)C1CCCCC1C(=O)NCc1ccccc1 (stereo not drawn),3.5,-1.0,105.6,-0.6,2*,-3.3
